The supplement of paper PMC6992640

What was measured:
Assay in all cases: cell viability of combination (% of vehicle); higher = less cytotoxic
Conditions in all cases: 1 µM; 72 h; partner dose: 10 nM
HCI01 = system: HCI01 (cells of a triple-negative basal-like breast cancer xenograft)
Procedure: (§1)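 PDX cells were treated for 72 h with each drug at 1 µM plus afatinib (10 nM; 1 µM for WHIM30). Luciferase viability is expressed as percent of vehicle.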

UCD52 = system: UCD52 (cells of a triple-negative basal-like breast cancer xenograft)
Procedure: as §1

WHIM2 = system: WHIM2 (cells of a triple-negative basal-like breast cancer xenograft)
Procedure: as §1

SMILES | cell viability of combination (HCI01) | cell viability of combination (UCD52) | cell viability of combination (WHIM2)
CC(C)N=c1cc2n(-c3ccc(Cl)cc3)c3ccccc3nc-2cc1Nc1ccc(Cl)cc1 [Clofazimine] + CN(C)C/C=C/C(=O)Nc1cc2c(Nc3ccc(F)c(Cl)c3)ncnc2cc1O[C@H]1CCOC1 [Afatinib] | 45.8 | 69.6 | 38.9
COCCn1c2c([n+](Cc3cnccn3)c1C)C(=O)c1ccccc1C2=O.[Br-] + CN(C)C/C=C/C(=O)Nc1cc2c(Nc3ccc(F)c(Cl)c3)ncnc2cc1O[C@H]1CCOC1 [Afatinib] | 18.3 | 15.2 | 11.8
O=C(NN=Cc1ccc([N+](=O)[O-])o1)c1ccc(O)cc1 [Nifuroxazide] + CN(C)C/C=C/C(=O)Nc1cc2c(Nc3ccc(F)c(Cl)c3)ncnc2cc1O[C@H]1CCOC1 [Afatinib] | 50.8 | 79.4 | 48.8
CC[C@@H]1/C=C(\C)C[C@H](C)C[C@H](OC)[C@H]2O[C@@](O)(C(=O)C(=O)N3CCCC[C@H]3C(=O)O[C@H](/C(C)=C/[C@@H]3CC[C@H](Cl)[C@H](OC)C3)[C@H](C)[C@@H](O)CC1=O)[C@H](C)C[C@@H]2OC [Pimecrolimus] + CN(C)C/C=C/C(=O)Nc1cc2c(Nc3ccc(F)c(Cl)c3)ncnc2cc1O[C@H]1CCOC1 [Afatinib] | 51.2 | 70.7 | 42.6
Clc1ccc(COC(Cn2ccnc2)c2ccc(Cl)cc2Cl)c(Cl)c1.O=[N+]([O-])O (stereo not drawn) [Miconazole Nitrate] + CN(C)C/C=C/C(=O)Nc1cc2c(Nc3ccc(F)c(Cl)c3)ncnc2cc1O[C@H]1CCOC1 [Afatinib] | 63.9 | 76.3 | 52.2
COc1cc2nccc(Oc3ccc(NC(=O)Nc4cc(C)on4)c(Cl)c3)c2cc1OC [Tivozanib (AV-951)] + CN(C)C/C=C/C(=O)Nc1cc2c(Nc3ccc(F)c(Cl)c3)ncnc2cc1O[C@H]1CCOC1 [Afatinib] | 43.9 | 40.2 | 39.8
CN1CCN(c2ccc(C(=O)/N=c3\[nH][nH]c4ccc(Cc5cc(F)cc(F)c5)cc34)c(NC3CCOCC3)c2)CC1 [Entrectinib] + CN(C)C/C=C/C(=O)Nc1cc2c(Nc3ccc(F)c(Cl)c3)ncnc2cc1O[C@H]1CCOC1 [Afatinib] | 57.5 | 54.3 | 38.5
CN(C)c1ccc(O)c2c1CC1CC3C(N(C)C)C(=O)C(C(N)=O)=C(O)C3(O)C(=O)C1=C2O.Cl (stereo not drawn) [Minocycline HCl] + CN(C)C/C=C/C(=O)Nc1cc2c(Nc3ccc(F)c(Cl)c3)ncnc2cc1O[C@H]1CCOC1 [Afatinib] | 66.6 | 75.9 | 49.9
CSc1ccc2c(c1)N(CCC1CCCCN1C)c1ccccc1S2.Cl (stereo not drawn) [Thioridazine HCl] + CN(C)C/C=C/C(=O)Nc1cc2c(Nc3ccc(F)c(Cl)c3)ncnc2cc1O[C@H]1CCOC1 [Afatinib] | 61.8 | 58.1 | 47.4
COc1cccc2c1C(=O)c1c(O)c3c(c(O)c1C2=O)CC(O)(C(=O)CO)CC3OC1CC(N)C(O)C(C)O1.Cl (stereo not drawn) [Doxorubicin (Adriamycin) HCl] + CN(C)C/C=C/C(=O)Nc1cc2c(Nc3ccc(F)c(Cl)c3)ncnc2cc1O[C@H]1CCOC1 [Afatinib] | 49.5 | 40.9 | 13.6
CCc1c(Cl)c(O)c(Cl)c(O)c1C(=O)OC1C(C)OC(OCC2=CC=CCC(O)C(C)=CC(CC)C(OC3OC(C)(C)C(OC(=O)C(C)C)C(O)C3O)C(C)=CC(C)=CCC(C(C)O)OC2=O)C(OC)C1O (stereo not drawn) [Fidaxomicin] + CN(C)C/C=C/C(=O)Nc1cc2c(Nc3ccc(F)c(Cl)c3)ncnc2cc1O[C@H]1CCOC1 [Afatinib] | 56.2 | 81.9 | 51.9
CC[C@@]1(O)C(=O)OCc2c1cc1n(c2=O)Cc2cc3c(CN(C)C)c(O)ccc3nc2-1 [Topotecan] + CN(C)C/C=C/C(=O)Nc1cc2c(Nc3ccc(F)c(Cl)c3)ncnc2cc1O[C@H]1CCOC1 [Afatinib] | 40.1 | 76.4 | 31.4
Cc1ccc(C(=O)N(CCCN)C(c2nc3cc(Cl)ccc3c(=O)n2Cc2ccccc2)C(C)C)cc1 (stereo not drawn) + CN(C)C/C=C/C(=O)Nc1cc2c(Nc3ccc(F)c(Cl)c3)ncnc2cc1O[C@H]1CCOC1 [Afatinib] | 50.5 | 36 | 35.8
COc1ccccc1OCCNCC(O)COc1cccc2[nH]c3ccccc3c12 (stereo not drawn) [Carvedilol] + CN(C)C/C=C/C(=O)Nc1cc2c(Nc3ccc(F)c(Cl)c3)ncnc2cc1O[C@H]1CCOC1 [Afatinib] | 48.7 | 59.2 | 41.1
Cc1cccc(CN2CCN(C(c3ccccc3)c3ccc(Cl)cc3)CC2)c1.Cl.Cl (stereo not drawn) [Meclizine 2HCl] + CN(C)C/C=C/C(=O)Nc1cc2c(Nc3ccc(F)c(Cl)c3)ncnc2cc1O[C@H]1CCOC1 [Afatinib] | 65.4 | 68.6 | 53.1
COc1ccc(C[C@H](N)C(=O)N[C@@H]2[C@H](O)[C@H](n3cnc4c(N(C)C)ncnc43)O[C@@H]2CO)cc1.Cl.Cl [Puromycin dihydrochloride] + CN(C)C/C=C/C(=O)Nc1cc2c(Nc3ccc(F)c(Cl)c3)ncnc2cc1O[C@H]1CCOC1 [Afatinib] | 69.5 | 18.2 | 82.6

SMILES | cell viability of combination (HCI01) | cell viability of combination (UCD52) | cell viability of combination (WHIM2)
Cc1cc(-n2c(=O)[nH]c(=O)n(C)c2=O)ccc1Oc1ccc(SC(F)(F)F)cc1 [Toltrazuril] + CN(C)C/C=C/C(=O)Nc1cc2c(Nc3ccc(F)c(Cl)c3)ncnc2cc1O[C@H]1CCOC1 [Afatinib] | 58.1 | 76.1 | 48.4
O=C(O)CO.[NH2-].[NH2-].[Pt+2] [Nedaplatin] + CN(C)C/C=C/C(=O)Nc1cc2c(Nc3ccc(F)c(Cl)c3)ncnc2cc1O[C@H]1CCOC1 [Afatinib] | 49.9 | 82.6 | 48.5
Clc1ccc(COC(Cn2ccnc2)c2ccc(Cl)cc2Cl)cc1.O=[N+]([O-])O (stereo not drawn) [Econazole nitrate] + CN(C)C/C=C/C(=O)Nc1cc2c(Nc3ccc(F)c(Cl)c3)ncnc2cc1O[C@H]1CCOC1 [Afatinib] | 55.8 | 62.2 | 55.8
CC1=C(C(=O)OC(C)C)C(c2cccc([N+](=O)[O-])c2)C(C(=O)OC2CN(C(c3ccccc3)c3ccccc3)C2)=C(N)N1 (stereo not drawn) [Azelnidipine] + CN(C)C/C=C/C(=O)Nc1cc2c(Nc3ccc(F)c(Cl)c3)ncnc2cc1O[C@H]1CCOC1 [Afatinib] | 56.7 | 52.3 | 43
CCN(CC)CCNC(=O)c1c(C)[nH]c(C=C2C(=O)Nc3ccc(F)cc32)c1C [Sunitinib] + CN(C)C/C=C/C(=O)Nc1cc2c(Nc3ccc(F)c(Cl)c3)ncnc2cc1O[C@H]1CCOC1 [Afatinib] | 38.8 | 50.4 | 25.7
Nc1ncn(C2OC(CO)C(O)C2O)c(=O)n1 (stereo not drawn) [5-Azacytidine] + CN(C)C/C=C/C(=O)Nc1cc2c(Nc3ccc(F)c(Cl)c3)ncnc2cc1O[C@H]1CCOC1 [Afatinib] | 53.5 | – | 48.9
CCOc1nc2cccc(C(=O)OC(C)OC(=O)OC3CCCCC3)c2n1Cc1ccc(-c2ccccc2-c2nn[nH]n2)cc1 (stereo not drawn) [Candesartan Cilexetil] + CN(C)C/C=C/C(=O)Nc1cc2c(Nc3ccc(F)c(Cl)c3)ncnc2cc1O[C@H]1CCOC1 [Afatinib] | 55.5 | – | 50.8
CCc1oc2ccccc2c1C(=O)c1cc(Br)c(O)c(Br)c1 [Benzbromarone] + CN(C)C/C=C/C(=O)Nc1cc2c(Nc3ccc(F)c(Cl)c3)ncnc2cc1O[C@H]1CCOC1 [Afatinib] | 56.3 | – | 48
CC(C)COc1ccc(CNC(=O)N(Cc2ccc(F)cc2)C2CCN(C)CC2)cc1 [Pimavanserin] + CN(C)C/C=C/C(=O)Nc1cc2c(Nc3ccc(F)c(Cl)c3)ncnc2cc1O[C@H]1CCOC1 [Afatinib] | 52.8 | – | 50.8
CC(C)CC(NC(=O)CNC(=O)c1cc(Cl)ccc1Cl)B(O)O (stereo not drawn) + CN(C)C/C=C/C(=O)Nc1cc2c(Nc3ccc(F)c(Cl)c3)ncnc2cc1O[C@H]1CCOC1 [Afatinib] | 37 | – | 94.3
COc1ccc2c(O[C@H]3CC4C(=O)N(C)CCCC/C=C\[C@H]5C[C@@]5(C(=O)NS(=O)(=O)C5CC5)NC(=O)[C@@H]4C3)cc(-c3nc(C(C)C)cs3)nc2c1C (stereo partly drawn) [Simeprevir] + CN(C)C/C=C/C(=O)Nc1cc2c(Nc3ccc(F)c(Cl)c3)ncnc2cc1O[C@H]1CCOC1 [Afatinib] | 53.9 | – | 46.8
CCOc1cc2ncc(C#N)c(Nc3ccc(OCc4ccccn4)c(Cl)c3)c2cc1NC(=O)C=CCN(C)C [Neratinib (HKI-272)] + CN(C)C/C=C/C(=O)Nc1cc2c(Nc3ccc(F)c(Cl)c3)ncnc2cc1O[C@H]1CCOC1 [Afatinib] | 60.9 | – | 25.5
Cl.Nc1ccn(C2OC(CO)C(O)C2O)c(=O)n1 (stereo not drawn) [Cytarabine hydrochloride] + CN(C)C/C=C/C(=O)Nc1cc2c(Nc3ccc(F)c(Cl)c3)ncnc2cc1O[C@H]1CCOC1 [Afatinib] | 46.6 | – | 40.3
COC(=O)C1=C(C)NC(C)=C(C(=O)OC2CCCN(Cc3ccccc3)C2)C1c1cccc([N+](=O)[O-])c1.Cl (stereo not drawn) [Benidipine HCl] + CN(C)C/C=C/C(=O)Nc1cc2c(Nc3ccc(F)c(Cl)c3)ncnc2cc1O[C@H]1CCOC1 [Afatinib] | 53.4 | – | 51.4
COc1cccc2c1C(=O)c1c(O)c3c(c(O)c1C2=O)C[C@@](O)(C(C)=O)C[C@@H]3O[C@H]1C[C@H](N)[C@H](O)[C@H](C)O1.Cl [Daunorubicin HCl] + CN(C)C/C=C/C(=O)Nc1cc2c(Nc3ccc(F)c(Cl)c3)ncnc2cc1O[C@H]1CCOC1 [Afatinib] | 70.7 | – | 9.65
